High-throughput results (PubChem)
ATXN2 expr inh: reduces ATXN2 reporter expression in HEK-293 cells. Potency, µM (titrated, usually from 57 µM), hits mostly inhibitors. 0.72% of 360,000 active. HEK-293 ATXN2-luciferase reporter, luminescence, 24 h; note: nearly all actives have a fitted effect of over 55% in size
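qHTS (up to 57 uM final) was run with 24 h compound exposure of reporter cells at 37 °C. Each well was multiplexed: SteadyGlo luminescence measured ATXN2-luciferase expression after a fluorogenic Gly-Phe-AFC viability readout (25 uM final).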
USP1-UAF1 inh: USP1/UAF1 (human) deubiquitinase inhibition. O94782. recombinant USP1/UAF1, Ub-Rhodamine cleavage fluorescence. Potency, µM (series often up to 57.1 µM), most hits filed as inhibitors. 0.23% of 390,000 active. AID 743255; note: nearly all actives have a fitted effect of over 60% in size
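Step one: compound is pinned into 1nM USP1/UAF1 in HEPES pH 7.8 buffer with TCEP. Step two: 15 min room-temperature incubation. Step three: Ub-Rho (150nM final) starts cleavage, tracked by fluorescence over six one-minute reads.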
ATXN viability: viability counter-screen for ATXN expression inhibitors. S2 cells (HEK-293 line with an ATXN2-luciferase reporter) viability, CellTiter-Fluor protease fluorescence, 24 h. 0.49% of 400,000 active. Potency, µM (highest dose often 56.7 µM), most hits filed as cytotoxic. AID 651635; note: nearly all actives have a fitted effect of over 40% in size
IL1B secr inh: inhibitors of inflammasome signaling (IL-1 beta secretion). THP-1 LPS/ATP IL-1B secretion, AlphaLISA, 16 h; hits give low values. activity change, % at 57.5 µM. 4.7% of 360,000 active. AID 743279; in the data active = activity change below about -50%; inconclusive = mostly about -30% to -49%
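THP-1 cells pretreated 1 hr with compounds (up to 57.5 uM final), then stimulated with LPS (250 ng/mL final) plus ATP (1.25 mM final); secreted IL-1B measured by AlphaLISA after 16 hr, decreased signal indicating inhibition.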
USP2a inh: inhibitors of human ubiquitin-specific protease USP2a; Potency, µM (series often up to 38.3 µM), usual class: inhibitors; O75604; 0.01% of 330,000 active; USP2 core, Ub-CHOP2 coupled fluorogenic reporter, 485/531
Target sequence (O75604 whole entry, looked up): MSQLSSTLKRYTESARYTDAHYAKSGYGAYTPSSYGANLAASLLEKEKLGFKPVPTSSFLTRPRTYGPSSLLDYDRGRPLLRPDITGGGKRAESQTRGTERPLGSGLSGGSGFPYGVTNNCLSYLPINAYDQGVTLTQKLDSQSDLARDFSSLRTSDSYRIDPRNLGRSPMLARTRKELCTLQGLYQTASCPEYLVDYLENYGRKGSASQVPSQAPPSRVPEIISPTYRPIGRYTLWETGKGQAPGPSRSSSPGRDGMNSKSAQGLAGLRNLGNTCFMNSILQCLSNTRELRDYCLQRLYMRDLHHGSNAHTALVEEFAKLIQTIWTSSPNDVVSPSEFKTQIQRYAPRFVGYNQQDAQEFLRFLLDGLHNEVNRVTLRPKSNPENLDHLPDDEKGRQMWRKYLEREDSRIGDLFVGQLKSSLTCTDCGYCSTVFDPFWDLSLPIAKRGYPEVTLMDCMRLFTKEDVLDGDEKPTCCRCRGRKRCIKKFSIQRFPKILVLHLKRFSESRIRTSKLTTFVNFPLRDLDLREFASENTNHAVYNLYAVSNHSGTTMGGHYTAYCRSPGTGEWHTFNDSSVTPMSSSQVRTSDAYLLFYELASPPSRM
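USP2 core (10nM final) preincubated 30min RT with compound in 20mM Tris-HCl pH 8.0, 2mM CaCl2, 2mM beta-mercaptoethanol, 0.05% CHAPS; 25nM Ub-CHOP2 plus 25nM reporter substrate added, fluorescence (Ex485/Em531) read after 60min.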
A number is an active result; 0 = inactive; ? = inconclusive; - = no result given; ! = not active in a repeat; [ ] = remark or other dose. In the library only some 4.8% were active in any assay of this set; here they are far more common. Unless noted, calls come from the whole dose curve; as a rule, active = well fitted curve in the direction sought with a large enough effect; inconclusive = small, poorly fitted or top-dose-only effect, or another doubt; inactive = no such curve, though single readings can be large; an effect the other way counts as inactive or inconclusive.

SMILES	ATXN2 expr inh	USP1-UAF1 inh	ATXN viability	IL1B secr inh	USP2a inh
COC(=O)C1=C(c2ccc(F)cc2OCc2ccccc2)C[C@@H]2CC[C@H]1N2C(=O)NCc1ccc(C)cc1	?	0	?	-59	0
Cc1cccc(C)c1NC(=O)CN1CCCC1	0	?	0	0	-
CCCC1=Nc2cc(C(=O)NCCCN(CC)CC)ccc2Sc2ccccc21	32µM	0	?	-	-
COC(=O)C1=C(c2ccc(OC(F)(F)F)cc2)C[C@@H]2CC[C@H]1N2C(=O)NCCOc1ccccc1Cl	?	0	?	-58	0
COC(=O)C1=C(c2ccc(Cl)c(C(F)(F)F)c2)C[C@@H]2CC[C@H]1N2C(=O)NC1CCCCC1	0	0	?	-52	0
C[C@]12CC[C@H]3[C@@H](CC[C@@]45O[C@H]4C(O)=C(C#N)C[C@]35C)[C@H]1CC[C@H]2O	0	-	0	-	-
CCOC(=O)C1C(=O)N(C)C2(C)CC1c1cc(OC)ccc1O2 (centres undefined)	0	0	0	0	0
CN(C)c1ccc(C=C2C(=O)NC(=S)NC2=O)cc1	?	0	-	-102	-
O=C1c2ccccc2C(=O)N1SC1CCCCC1	0	?	0	0	0
COC(=O)C1=C(c2ccc(F)cc2OCc2ccccc2)C[C@@H]2CC[C@H]1N2C(=O)N1CCC(O)(c2ccc(Cl)cc2)CC1	0	0	?	-53	0
CCC(=O)OC1CCC2C3CCC4CC(=O)C=CC4(C)C3CCC12C (centres undefined)	0	0	0	-79	-
CCCCC[C@H]1CCCCC[C@H](O)C[C@H](O)[C@@H](O)/C=C/C(=O)O1	0	-	0	0	-
CC(C)OCCCNC(=O)c1c(N)n(Cc2cccs2)c2nc3ccccc3nc12	?	0	0	-63	0
O=C1NC(=O)N(Cc2ccco2)C(=O)/C1=C/C=C/c1ccco1	?	0	?	-100	?
Clc1ccc2c(c1)C(OC1CN3CCC1CC3)c1ccccc1CS2 (centres undefined)	?	0	-	-104	0
C[C@]12CCC3C(CC[C@H]4C[C@@H](O)CC[C@]34C)C1CC[C@@H]2OC(=O)[C@H](N)CCCCN (some centres undefined)	?	0	?	-72	0
COC(=O)C1=C(c2ccc(F)cc2OCc2ccccc2)C[C@@H]2CC[C@H]1N2C(=O)N1CCCCC1	0	0	0	0	0
COc1cccc(CNCCc2c[nH]c3ccccc23)c1OC	0	0	0	0	0
CCN(C[C@H]1N[C@@](CC)(C(=O)OC)[C@H]2C(=O)N(Cc3ccccc3)C(=O)[C@@H]12)S(=O)(=O)c1ccc(C)cc1	0	?	0	0	0
CCOc1cc(CNCCc2c[nH]c3ccccc23)cc(Cl)c1OC	?	0	?	-103	0
COc1ccc2c3c1O[C@H]1C(=O)CC[C@H]4[C@@H](C2)N(C)CC[C@]314	0	0	0	-89	0
Cc1cc(NC(=O)CCl)no1	0[11.3 µM]	0	?	-100	0
COc1cccc2c1[C@]13CCN(CC4CC4)[C@H](C2)[C@]1(OC)CCC(=O)C3	0	-	-	-	-
CCN(CC)Cc1nccn1-c1ccc([N+](=O)[O-])cc1C(=O)c1ccccc1Cl	0	-	?	-	-
C#C[C@]1(O)C=C[C@@H]2[C@@H]3CCC4=CC(=O)CC[C@@H]4[C@H]3CC[C@@]21CC	0	-	-	-	-
SMILES	ATXN2 expr inh	USP1-UAF1 inh	ATXN viability	IL1B secr inh	USP2a inh
COc1ccc(-n2c(SCCN(C)C)nc3ccccc3c2=O)cc1	0	0	?	0	0
COc1ccc(Oc2cc(NC(=O)c3nn(C)cc3[N+](=O)[O-])cc([N+](=O)[O-])c2)cc1	0	0	0	-96	0
O=C(NC1CN2CCC1CC2)c1cc(Cl)c([N+](=O)[O-])c2nc[nH]c12 (centres undefined)	0	0	?	-104	0
O=C(NCC1=C(c2cccc3ccccc23)C[C@@H]2CC[C@H]1N2Cc1ccco1)c1ccc([N+](=O)[O-])cc1	?	0	14µM	-62	-
CN[C@@H](C)Cc1ccccc1	-	-	0	-	-
C=C1[C@@H]2C[C@@]3([C@H]1O)[C@H]1C[C@@H]4[C@@]5(C)CC[C@H](O)[C@]4([C@H]1N(CC)C5)[C@H]3C[C@H]2O	-	-	0	-	-
CCOC(=O)[C@]12Cc3cc4c(cc3[C@H]1N(Cc1ccccc1)C(=O)c1ccccc12)OCO4	?	0	?	0	-
CCN(CC)N=O	0	0	0	-97	0
COC(=O)C1=C(c2ccc(Cl)c(C(F)(F)F)c2)C[C@@H]2CC[C@H]1N2C(=O)NCCO	0	0	0	0	0
CCC(Oc1ccccc1OC)C(=O)Nc1ccc2c(c1)OCCO2 (centres undefined)	0	0	?	0	0
COC(=O)C1=C(c2ccc(Cl)c(C(F)(F)F)c2)C[C@@H]2CC[C@H]1N2C(=O)NCCOc1ccccc1	?	0	?	-81	0
Cc1cc2c(cc(C(=O)N3CCC(C(=O)NC4CCCC4)CC3)n2Cc2c(F)cccc2Cl)o1	?	0	?	0	0
CC1CCC/C=C/C2CC(O)CC2C(O)/C=C/C(=O)O1 (centres undefined)	?	0	?	-56	0
CCOC(=O)[C@]12Cc3ccc(C)cc3[C@H]1N(C1CCCCC1)C(=O)c1cc(OC)ccc12	4µM	-	4.5µM	-116	-
CCCCC[C@H]1CCCCC[C@H](O)C[C@@H](O)[C@H](O)/C=C/C(=O)O1	0	-	0	?	-
Cc1ccc(N2C(=O)NC(=O)/C(=C\C=C\c3ccco3)C2=O)cc1	10µM	0	7.9µM	-97	0
C#CCOC(C(=O)OCCN(C)C)(c1ccccc1)c1ccccc1	0	-	0	-	-
CC(=O)Nc1ccccc1C(=O)OCc1cccc(F)c1	0	0	?	0	0
CN1[C@H]2CC(=O)C[C@@H]1[C@@H](O)C2	-	-	0	-	-
Cc1cc(N(CCCl)CCCl)ccc1C=NNC(=O)Cc1cc(=O)oc2cc(O)ccc12	0	0	0	-59	-
